From publication PMC12136788
Residue numbers refer to the chain shown, from its start. Over roughly 24,000 sequences, “enrichment r” has its median near 0.99; the highest 2% begin near 3.7. The sample holds the highest values, similar sequences and a random draw of the others, so the mix is not that of the screen.

T1: UNK ZnF1-3 (human, UniProt Q9C0B0 31-174)
T1 sequence: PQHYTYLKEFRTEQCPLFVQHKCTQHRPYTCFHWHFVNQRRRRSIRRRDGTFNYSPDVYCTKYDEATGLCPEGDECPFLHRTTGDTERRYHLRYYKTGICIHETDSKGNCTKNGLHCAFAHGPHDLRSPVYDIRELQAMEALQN

B1: chr16:50257146:50257147:+_ENSG00000121274_ENST00000436909|hu_mus|FALSE|FALSE (ssRNA)
RNA: GGGAGUUCUACAGUCCGACGAUCUAUCCGGAUGCCAGUCUUUAAGUAAUUGAAGUGCCGUCCAUAUAAUUCAAAAAACUCUAUUAAGAGAACACCAUAGUUUGUAUUGGGGAUGCAAGCAUCUUCCCUGGGAUGUAACUGAAGCAACAGAGGAUUGAGCAUCA
B2: chr1:39494447:39494448:+_ENSG00000168653_ENST00000372967|hu_mus|hu_hu_hu_mus_False|18_18 (ssRNA)
RNA: GGGAGUUCUACAGUCCGACGAUCGCACCGAGCGGCGUUCUUAUAGGGCUGUUCUGCGCUUAGGAACAUAAAGUGCCGGUCCAGGCUGAUGCCCAGCUUUUUCUGUAUGUCAAGGAAAGGCAUGGCCCUGCAGUGCCCUUGUCACAACAGAGGAUUGAGCAUCA
B3: chrX:140365796:140365797:-_ENSMUSG00000031285_ENSMUST00000033642|mus_mus|mus_mus_mus_hu_False|8_58 (ssRNA)
RNA: GGGAGUUCUACAGUCCGACGAUCCUUCUCAUUACUCAGUGCCUGCAAGGUUCUGGUUCGGUAGAAGCUACAGUGGGCACUAUGAGUGGGGCUAGGCAACCCAUUCAUCCGGGAGCCUCGCAUGUUCCUAGAUGCUUUAUCUCUCAACAGAGGAUUGAGCAUCA
B4: chr3:10015032:10015033:+_ENSMUSG00000027533_ENSMUST00000029046|mus_mus|mus_mus_mus_hu_True|1_38 (ssRNA)
RNA: GGGAGUUCUACAGUCCGACGAUCGUUUUUACCAUCACAAGUGAUGAUACAAUCUGGCUUGGCCAUUGCGCCCAUUUUUCGCAAAGCUAUUCCCACUCCUAGCUCUUUCAUGUAUUCAUCAAAGCCUUUGCUGUCCAUCAGGCGCAACAGAGGAUUGAGCAUCA
B5: chr4:6320793:6320794:+_ENSMUSG00000028249_ENSMUST00000103008|mus_mus|FALSE|FALSE (ssRNA)
RNA: GGGAGUUCUACAGUCCGACGAUCAGUAGGCAUGAUUGUGAUGGUAACCACAGUCCCAGCUGUUGACAGUAUAUCUGCAAUCUGAGCAUCCUUCAAGCCAAUGACGUUCUGUCCGUUGAUCUCACAGAUGUGGUGAUCAGUGAGCAACAGAGGAUUGAGCAUCA
B6: chr2:174291214:174291215:-_ENSMUSG00000016257_ENSMUST00000016401|mus_hu|motif|central (ssRNA)
RNA: GGGAGUUCUACAGUCCGACGAUCUUGAUCAAGUCACAUAGCCUUACACCAACUUAUCAAAAAAAAAAAAAAAAAAACGGCCCAAAAUAUAGUUGUAUUUUUAAAAUAACAAAUAAAUAUAUAGUCAGUUUGGAGAGACCUGGACAACAGAGGAUUGAGCAUCA
B7: chr7:135612270:135612271:-_ENSG00000105887_ENST00000393085|hu_mus|hu_hu_hu_mus_False|8_18 (ssRNA)
RNA: GGGAGUUCUACAGUCCGACGAUCGUUUUUUUCUGAGAUGUUAAAUAGUACUUCAGUGGAAAACAAAACUUAACCUUUUAUUAAUGCGUGUUGUACCAAAAGCAGACAUUUUAGCUUGCUUCCUUUACUCAAAAUAUCAUUAAGCAACAGAGGAUUGAGCAUCA
B8: chr2:174291214:174291215:-_ENSMUSG00000016257_ENSMUST00000016401|mus_hu|FALSE|FALSE (ssRNA)
RNA: B6 RNA with G78U, G79A
B9: chr20:57609950:57609951:-_ENSG00000101166_ENST00000355937|hu_hu|FALSE|FALSE (ssRNA)
RNA: GGGAGUUCUACAGUCCGACGAUCUGUUUUGAUCAAGUCACAUAGCCUUACACCAACUUAUCAAAAAAAAAAAAAAAAAAACUACCCAAAAUAUAGUUGUAUUUUUAAAAUAACAAAUAAAUAUAUAGUCAGUUUGGAGAGACCCAACAGAGGAUUGAGCAUCA
B10: chr22:42024162:42024163:+_ENSG00000196419_ENST00000405878|hu_hu|FALSE|FALSE (ssRNA)
RNA: GGGAGUUCUACAGUCCGACGAUCCUCAUCUUCACUCUGAGAUUCAAACAUAGCCUUGGAGGCAUCAACCAAAAAAAUCAAACUAUCUCUUCCUGAAUAUUUAUAGUCUCCACUUGCUUCAAGGUUCUCUUCUUGUUCUUCCUCCAACAGAGGAUUGAGCAUCA
B11: chr2:202488911:202488912:-_ENSG00000155755_ENST00000286196|hu_hu|FALSE|FALSE (ssRNA)
RNA: GGGAGUUCUACAGUCCGACGAUCUUUUAACAUUUUUCAUAAUAUUGAGAGAUGUUUCAGUAUUAUAUAAUCAAAAAAUCUAUUACAAAUACACAUGUAUACAUCUUAUAAAAAUACAUUUAAAAACAAAAAUGGGACAAAUACCAACAGAGGAUUGAGCAUCA
B12: chr3:142455598:142455599:-_ENSMUSG00000004591_ENSMUST00000043812|mus_mus|FALSE|FALSE (ssRNA)
RNA: GGGAGUUCUACAGUCCGACGAUCGUAGAGCAUUUGAUCAAAUUAUUUGUGAGACUUUUGAGGUACAGCUUUAGUGUUAUAAUAACUUUUUAUAAAAUAUAGACUGUUUUAUCAAAAAUAUUUAUACAUUCUGUUACAAUAUAUCAACAGAGGAUUGAGCAUCA
B13: 60597838_60597958_3500_3pUTR_ENSMUSG00000049323_ENSMUST00000056907|mouse|control|control (ssRNA)
RNA: GGGAGUUCUACAGUCCGACGAUCUUUUUGGGAGCUACUUCCUUAAUGAACCAGGAGCAGCUGCUACUGUCCUUCUGGAGGGCCAUGUGCCACCUCUGCUCAGCCCACAUCACACACUGCCCAGGGCUAUGUUGCAACUAUAACCAACAGAGGAUUGAGCAUCA
B14: chr17:45757878:45757879:+_ENSG00000108424_ENST00000290158|hu_hu|FALSE|FALSE (ssRNA)
RNA: GGGAGUUCUACAGUCCGACGAUCUGGCCUAGCUUCUACUAAUUUCAGUACAUCCUUCCCAAAUGCUGUACAUAAGUCCCCUAUUAGUCCAGCAGCACAAGCUACUACUCCAUCUGUGUGAUCCUCAUCUCCAGCAAUGUGGUCCAACAGAGGAUUGAGCAUCA

What follows are binders tested against T1, UNK ZnF1-3 (assay: nsRBNS (natural sequence RNA bind-n-seq); RBNS binding buffer (assumed for nsRBNS): 25 mM Tris pH 7.5, 150 mM KCl, 3 mM MgCl2, 0.01% Triton X-100, 500 ug/ml BSA, 20 U/ml SUPERase-In, 4 C; UNK is unkempt and MSI1 is Musashi-1; names of the RNAs are library labels; protein concentration not given here; high values mean tight binding).
With B1 the binding signal was 1.63 enrichment R.
Binder B2 has a binding signal of 0.805 enrichment R.
For B3, the binding signal was 0.475 enrichment R.
For B4, the binding signal was 0.702 enrichment R.
B5 gave a binding signal of 0.725 enrichment R.
B6 showed a binding signal of 8.06 enrichment R.
In the case of B7, the binding signal is reported as 0.545 enrichment R.
B8 showed a binding signal of 7.95 enrichment R.
B9 was tested, and the binding signal was 5.71 enrichment R.
For B10, the binding signal was 1.1 enrichment R.
B11 gave a binding signal of 1.78 enrichment R.
For B12, the binding signal was 0.537 enrichment R.
For B13, the binding signal was 0.845 enrichment R.
Work on B14 yielded a binding signal of 1.02 enrichment R.
